# Only some compounds are listed: those with a hit (about 2.1% of all), similar ones and a draw of the others.
# Calb FLC: affects C. albicans growth with fluconazole | C. albicans CaCi-2 (fluconazole-resistant clinical isolate) + fluconazole, Alamar Blue growth, 48 h | growth inhibition, % (concentration not given with the values) | 300,000 tested, 0.57% active;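 active = growth inhibition above about 58% in most replicates, limit read from the data, passing the limit was not always enough; inconclusive = exactly half the replicates above a set limit; inactive = most replicates below a set limit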;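 also: all wells also contain fluconazole at 8 µg/ml as a sub-toxic cotreatment; 0% = median of DMSO wells and 100% = median of geldanamycin control wells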
# PfM18AAP inh-1: PfM18AAP enzyme inhibition; AID 1822; 290,000 tested, 1.2% active; inhibition, % at 7.35 µM; recombinant PfM18AAP, H-Glu-NHMec fluorogenic cleavage;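 active = inhibition above the campaign mean inhibition over all tested compounds plus 3 SD, cut at about 28% in these data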;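 also: 0% = plate median of test compound wells and 100% = 2 mM ZnCl2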
# Rin1 Abl inh: blocks binding of human Rin1 to Abl | 360,000 tested, 0.4% active | TR-FRET Rin1/Abl binding, biochemical | P00519+Q13671 | inhibition, % at 7.35 µM; in the data active = inhibition above about 5%, passing the limit was not always enough
# CTSL1 counter-1: blocks F. hepatica cathepsin L1 in PFM18AAP counter-screen; AID 1906; inhibition, % at 5.96 µM; recombinant F. hepatica cathepsin L1, Z-Leu-Arg-MCA fluorescence; 300,000 tested, 0.49% active;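 active = inhibition above the mean of all tested compounds plus 3 SD, set per screening campaign, cut at about 17% in these data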;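 also: 0% = plate median of test compound wells and 100% = 1 µM Z-Phe-Ala-diazomethylketone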
# PfM18AAP inh-2: PfM18AAP inhibition, confirmation; shares compounds with PfM18AAP inh-1; recombinant PfM18AAP, H-Glu-NHMec fluorogenic cleavage; inhibition, % at 7.35 µM; 2,400 tested, 28% active; AID 2170;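 active = mean inhibition over replicate wells above the hit cutoff set for the earlier primary screen, cut at about 29% in these data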;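 also: 0% = median of test compound wells and 100% = 2 mM ZnCl2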
# CTSL1 counter-2: Cathepsin L (human) inhibition, confirmation; shares compounds with PfM18AAP inh-1; inhibition, % at 5.96 µM; purified cathepsin L1, Z-Leu-Arg-MCA fluorescence; 2,400 tested, under 10 active; AID 2178;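 active = average inhibition across replicates above the hit cutoff set in the earlier primary screen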;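 also: 0% = median of test compound wells and 100% = Z-Phe-Ala-diazomethylketone 1 µM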
# Target sequence (P07711 whole entry, looked up): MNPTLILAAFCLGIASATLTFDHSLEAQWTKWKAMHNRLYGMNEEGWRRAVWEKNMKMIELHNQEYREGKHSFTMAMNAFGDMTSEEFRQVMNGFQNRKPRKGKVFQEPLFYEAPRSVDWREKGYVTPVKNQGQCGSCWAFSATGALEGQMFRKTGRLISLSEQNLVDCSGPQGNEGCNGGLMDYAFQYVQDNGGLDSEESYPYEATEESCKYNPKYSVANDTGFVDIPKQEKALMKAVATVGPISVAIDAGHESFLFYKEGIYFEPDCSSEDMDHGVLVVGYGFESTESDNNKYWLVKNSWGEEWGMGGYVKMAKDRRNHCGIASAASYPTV
# * marks the source's active call; other numbers are inactive results; ? = inconclusive; . = not tested or not shown.
SMILES,Calb FLC,PfM18AAP inh-1,Rin1 Abl inh,CTSL1 counter-1,PfM18AAP inh-2,CTSL1 counter-2
COc1ccc(NC(=O)c2ccc3c(c2)NC(=O)CS3)cc1S(=O)(=O)Nc1ccc(Br)cc1,7,32*,0,6,13,5
Oc1ccc(-c2csc(Nc3ccccn3)n2)c(O)c1,1,34*,-1,5,13,-1
O=[N+]([O-])c1ccc(N2CCN(Cc3ccc(Br)o3)CC2)cc1,-39,8,-3,.,.,.
O=c1[nH]c(=S)[nH]c2c1CN(Cc1ccc(F)cc1)CC2,4,37*,-1,-3,9,5
COc1ccc(NC(=O)C(=O)NCC2CCCN2S(=O)(=O)c2ccc(C)cc2)cc1 (centres undefined),11,.,3,3,.,.
COc1ccc(C(=O)OCC(=O)c2ccc[nH]2)c(OC)c1,.,.,4,.,.,.
O=C(COC(=O)c1cc(S(=O)(=O)N2CCOCC2)ccc1O)Nc1cc(S(=O)(=O)N2CCCC2)ccc1Cl,-3,0,-1,3,.,.
O=C(O)c1ccc(O)c(N2C(=O)Nc3ccccc3N2O)c1,-9,50*,1,0,12,0
O=C1NC(Cc2ccccc2)c2nc3cc(F)c(F)cc3c(=O)n2-c2ncccc21 (centres undefined),.,.,0,.,.,.
Cc1ccc(S(=O)(=O)NC(=O)Nc2ccc(N(C)C)cc2)cc1,87*,43*,1,5,-26,4
COc1cc(/C=N/Nc2ccc(Cl)nn2)cc(OC)c1O,0,39*,2,-2,28,3
O=C(O)CCCCCN1C(=O)C(O)=C(C(=O)/C=C/c2ccccc2)C1c1ccc2c(c1)OCO2 (centres undefined),0,55*,2,6,-1,2
Cn1c(CN2CCCC2)nc2cc(NC(=O)COc3ccc([N+](=O)[O-])cc3)ccc21,11,0,-3,5,.,.
NC(=S)NN=C1c2cc(Cl)ccc2-c2c1cc(Cl)cc2[N+](=O)[O-],.,.,3,.,.,.
CCOC(=O)Nc1ccc(S(=O)(=O)Nn2cnnc2)cc1,37,41*,-2,-2,47*,-1
CC(=O)/C(=N/Nc1cccc(C)c1)N1CCOCC1,-30,42*,0,12,-68,27*
CCc1nnc(NC(=O)CSc2nnc(CNC(=O)c3ccc(OC)c(OC)c3)o2)s1,0,42*,1,-4,-25,-4
Cc1c(N=C2SCC(=O)N2/N=C/c2ccccc2)c(=O)n(-c2ccccc2)n1C,26,-5,-2,-1,.,.
Cc1ccc(/C=N/Nc2nncn2N)cc1,11,40*,-2,-2,-17,1
S=C(NCCCN1CCOCC1)NCCCN1CCOCC1,-13,39*,0,-1,1,1
CC(/C=C/c1ccccc1)=N\Nc1nc(C)cc(C)n1,-13,39*,0,3,-35,-1
COc1cccc2sc3ccc(NCCC4CCCN4C)cc3c(=O)c12 (centres undefined),-20,33*,-21,0,-45,-2
CCCC(=O)NC(c1ccc(Cl)cc1Cl)c1ccc2cccnc2c1O (centres undefined),-2,2,3,1,.,.
Oc1ccc(O)c(/C(=N/Nc2ccccc2)c2ccccc2)c1,-6,45*,.,1,-80,-1
COc1cc(/C=C/C(=O)Nc2nnc(CC(C)C)s2)cc(OC)c1OC,-5,1,0,0,.,.
SMILES,Calb FLC,PfM18AAP inh-1,Rin1 Abl inh,CTSL1 counter-1,PfM18AAP inh-2,CTSL1 counter-2
Cc1nn(C)c(-c2n[nH]c(=S)n2-c2ccccc2)c1Cl,1,32*,-8,0,-9,-6
Clc1ccc(OCc2cn3cccnc3n2)c2ncccc12,8,-3,-3,.,.,.
Cc1ccc(NC(=S)NNC(=S)Nc2ccc(C)cc2)cc1,.,.,0,.,.,.
O=C(O)CCn1c2c(c3ccccc31)CCCC2,-8,45*,-4,-1,-28,4
COc1cccc(/C=C2/C(=O)NN(c3ccc(F)cc3)C2=O)c1,-10,6,-1,.,.,.
Nc1ccccc1Nc1cc(-c2ccccc2)[nH]n1,43,39*,2,.,-27,4
CCC(CC)c1nnc(NC(=O)Cc2cccs2)s1,0,40*,1,-1,-33,2
COC(=O)c1ccccc1NCc1cc(=O)oc2cc(O)c(O)cc12,-14,34*,3,7,-5,8
O=C1NCC(Nc2ccccc2Cl)C(=O)N1 (centres undefined),.,.,1,.,.,.
O=C(Cc1nnc(NC(=O)c2ccccc2)s1)N/N=C\c1ccc(O)c(O)c1,-9,57*,2,8,38*,0
O=C(Nc1nc(=O)c2ccccc2s1)c1ccc(F)cc1,-12,42*,-4,-1,-32,-1
Oc1cccc(/C=N/N=C/c2cccc(O)c2O)c1O,6,42*,4,0,7,-1
Cc1cccc(/C=C/C(=O)c2cc(Br)ccc(=O)c2O)c1,100*,49*,-1,-2,-21,4
O=C(N/N=C/c1ccc(O)cc1)c1cccc(C(F)(F)F)c1,27,8,-1,3,.,.
CC(C(=O)N(C)c1ccccc1)N1CCN(C(=O)c2ccccc2)CC1 (centres undefined),5,-12,3,-2,.,.
CCc1ccc(NC(=O)CN(N=Nc2nonc2C)c2nonc2C)cc1,-42,3,3,4,.,.
CCOCCCn1c(SCc2ccccc2)nnc1-c1ccncc1,3,-13,0,4,.,.
O=C1Nc2ccc(C(F)(F)F)cc2N2CCCC12 (centres undefined),-3,4,.,13,.,.
O=C(Nc1ccc(Cl)c(S(=O)(=O)N2CCCCC2)c1)c1ccco1,.,.,1,.,.,.
O=C(N/N=C/c1ccc(O)c(O)c1)c1cc(-c2ccccc2)nc2ccccc12,1,61*,2,0,48*,-5
Cc1ccc2occ(/C=N/NC(=O)c3ccc(Cl)cc3)c(=O)c2c1,-15,12,0,5,.,.
CC1Sc2ccc(C(=O)O)cc2NC1=O (centres undefined),22,44*,-1,-2,-60,-9
Cc1cc(C)c2oc(C(=O)N(Cc3ccccc3)C3CCS(=O)(=O)C3)cc(=O)c2c1 (centres undefined),11,-1,-4,3,.,.
CCOc1cccc2sc(NC(=O)CC)nc12,6,6,-2,-3,.,.
O=C(/C=C1\SC(=O)NC1=O)Nc1ccc(C(=O)O)cc1,1,36*,-3,1,-37,2
FC(F)(F)c1cnc(Sc2ncn[nH]2)c(Cl)c1,1,92*,0,12,83*,-4
CC[n+]1c(/C=C/C=C/N(C(C)=O)c2ccccc2)sc2cc(OC)ccc21,.,43*,.,1,-36,1
COCCN(C(=O)c1ccc(N2C(=O)c3ccccc3C2=O)cc1)c1c(N)n(CC(C)C)c(=O)[nH]c1=O,.,.,2,.,.,.
CC(C)(C)OC(=O)N1CCC(C(=O)N[C@@H](Cc2ccccc2)C(=O)O)(c2ccccc2)CC1,-10,6,1,5,.,.

# Screening data (PubChem)
